For 35 molecules, Potency and activity change, negative = cytotoxic results are on record in PubChem BioAssay (NCATS).

Each structure is given as a SMILES string. Inconclusive results are not listed. Values without a mark were called inactive. The source made the active and inactive calls. Calls follow the shape of the dose curve; as a rule, active = well fitted curve in the direction sought with a large enough effect; inconclusive = small, poorly fitted or top-dose-only effect, or another doubt; inactive = no such curve, though single readings can be large; an effect the other way counts as inactive or inconclusive.
Potency is read from the fitted curve at half-maximal effect.

One experiment can be described thus: qHTS of pediatric cancer cell lines to identify multiple opportunities for drug repurposing: Primary screen for A673 cells (AID 1347092). Also: nearly all actives have a fitted effect of over 45% in size. As to activity change, negative = cytotoxic: % is scaled to controls: 0 for no effect and ±100 for the full control effect. Conditions: A673 Ewing sarcoma viability, CellTiter-Glo ATP luminescence, 48 h; series mostly up to 46 µM. A digest of the protocol: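 48 h compound exposure, A673, 500-1,000 cells/well, 37 degrees C/5% CO2. MIPE: 11-point, 0.78 nM-46 µM; NPC: 8-point, 0.59 nM-46 µM (final). Readout CellTiter-Glo luminescence after 15 min RT.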
A general note: In qHTS, concentration-response curves come from the screen itself.
For the molecule `N#Cc1c(O)c2c(-c3ccc(-c4ccccc4O)cc3)csc2[nH]c1=O`, the Potency result is “inactive”.
As to `OCc1ccc(-c2ccc(-c3ccc(CO)s3)o2)s1`, the Potency is 0.148 µM (active).
Same read-out and setting: then `O=C(Cc1ccc(-c2ccc(OCCN3CCOCC3)cc2)cn1)NCc1ccccc1`, with 0.0235 µM (active); and `O=C(C=Cc1c(C(=O)O)[nH]c2cc(Cl)cc(Cl)c12)Nc1ccccc1`, with “inactive”.
Same read-out and setting: then `C1=CCOCc2cc(ccc2OCCN2CCCC2)Nc2nccc(n2)-c2cccc(c2)OCC1`, with 2.35 µM (active); and `COC(=O)c1ccc2c(C(=Nc3ccc(N(C)C(=O)CN4CCN(C)CC4)cc3)c3ccccc3)c(O)[nH]c2c1`, with 0.296 µM (active); and `Nc1ccn([C@@H]2O[C@H](CO)[C@H](O)C2(F)F)c(=O)n1`, with 0.0187 µM (active).
Still for that read-out and setting: then `COc1cccc2nc(-c3cccs3)nc(NN3C(=O)C=C(C)C3=O)c12`, with 2.35 µM (active).
Regarding `CNC(=O)c1cc(Oc2ccc(NC(=O)Nc3cc(C(C)(C)C)nn3-c3ccc4ncccc4c3)c(F)c2)ccn1`, the Potency was 5.9 µM (active).
In the case of `O=C(O)CCCc1c[nH]c2ccccc12`, the Potency result is “inactive”.
Still for that read-out and setting: with `COc1cc2c(Oc3ccc(NC(=O)C4(C(=O)Nc5ccc(F)cc5)CC4)cc3F)ccnc2cc1OCCCN1CCOCC1` the figure was 2.35 µM (active); with `CCc1cc2c(cc1N1CCC(N3CCOCC3)CC1)C(C)(C)c1[nH]c3cc(C#N)ccc3c1C2=O`, “inactive”.
Consider `COc1ccc(CC2c3cc(OC)c(OC)cc3CC[N+]2(C)CCC(=O)OCCCCCOC(=O)CC[N+]2(C)CCc3cc(OC)c(OC)cc3C2Cc2ccc(OC)c(OC)c2)cc1OC` (stereo not given), for which the activity change, negative = cytotoxic is -4.72% [at 9.22 µM].
As for `C[C@]1(CO)CN(c2cc(C(=O)Nc3ccc4c(c3)-c3c(c(C(N)=O)nn3-c3ccc(F)cc3)CC4)c(Cl)cn2)C[C@@]1(C)CO`, the Potency was 9.35 µM (active).
The same measure, in the same setting: then `CC(C)(C)c1cc(C(C)(C)C)c(NC(=O)c2c[nH]c3ccccc3c2=O)cc1O`, with “inactive”; and `CC=CC1=C(C(=O)O)N2C(=O)[C@H](NC(=O)[C@H](N)c3ccc(O)cc3)[C@@H]2SC1`, with 0.935 µM (active).
Same read-out and setting: then `Clc1cccc(-n2nnnc2NCc2ccccc2Oc2ccccn2)c1Cl`, with “inactive”.
The same measure, in the same setting: then `C=CC(=O)Nc1cc2c(Nc3ccc(F)c(Cl)c3)ncnc2cc1C#CC(C)(C)N1CCN(C)CC1`, with 1.48 µM (active).
Turning to `CC1(C)OC2=C(C(=O)c3ccccc3C2=O)[C@H](NCc2ccccc2)[C@H]1O`, the Potency is 0.469 µM (active).
Same read-out and setting: with `CN1c2cc(O)c(N=NC(N)=O)cc2CC1S(=O)(=O)O` (stereo not given) the entry was “inactive”; with `CCCCCCCCCC(=O)N[C@@H](Cc1c[nH]c2ccccc12)C(=O)N[C@H](CC(N)=O)C(=O)N[C@@H](CC(=O)O)C(=O)N[C@@H]1C(=O)NCC(=O)N[C@@H](CCCN)C(=O)N[C@@H](CC(=O)O)C(=O)N[C@H](C)C(=O)N[C@@H](CC(=O)O)C(=O)NCC(=O)N[C@H](CO)C(=O)N[C@@H]([C@@H](C)CC(=O)O)C(=O)N[C@@H](CC(=O)c2ccccc2N)C(=O)O[C@@H]1C`, “inactive”.
Same read-out and setting: then `CC(C)c1ccc(Cn2ccc3c4c(N)nc(NC5CC5)nc4ccc32)cc1`, with 2.96 µM (active); and `O=C(O)Cn1nnc(-c2cc(N3CCC(Oc4cc(F)ccc4Br)CC3)no2)n1`, with 0.372 µM (active).
Still for that read-out and setting: then `CC(=O)OCCN1C(=O)c2c(C)nc3ccc(S(=O)(=O)N4CCOCC4)cc3c2C1=O`, with 7.43 µM (active).

A further experiment can be described thus: qHTS of pediatric cancer cell lines to identify multiple opportunities for drug repurposing: Primary screen for SK-N-MC cells (AID 1347093).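 As to activity change, negative = cytotoxic: plate controls were DMSO neutral control for no effect and bortezomib for full effect.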 Conditions: SK-N-MC viability, CellTiter-Glo luminescence, 48 h; series mostly up to 46 µM. A digest of the protocol: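 Metabolically active cells were quantified by ATP-dependent luminescence (CellTiter-Glo, 15 min at room temperature) following 48 h treatment. Cells had been plated at 500-1,000 per well and settled for 5 h beforehand.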
Turning to `CC(=O)SC[C@@H](C)C(=O)N1CCC[C@H]1C(=O)N[C@@H](Cc1ccccc1)C(=O)O`, the Potency result was “inactive”.
The same measure, in the same setting: then `COCCn1c2c([n+](Cc3cnccn3)c1C)C(=O)c1ccccc1C2=O`, with 0.0118 µM (active); and `Cc1c(Cn2c(C)nc3c(C(=O)O)cc(N4CCOCC4)cc32)cccc1C(F)(F)F`, with 0.059 µM (active); and `CC1=C(CO)C(=O)O[C@@H]([C@@H](C)[C@H]2CC[C@H]3[C@@H]4C[C@H]5O[C@]56[C@@H](O)C=CC(=O)[C@]6(C)[C@@H]4CC[C@]23C)C1`, with 0.132 µM (active).
On the same count and under the same terms, then `C=C1C(=CC=C2CCC[C@]3(C)[C@@H]([C@H](C)C=C[C@H](C)C(C)C)CC[C@@H]23)C[C@@H](O)C[C@@H]1O`, with 0.469 µM (active); and `NC(=O)Nc1cc(-c2cccc(F)c2)sc1C(=O)N[C@H]1CCCNC1`, with 0.0372 µM (active); and `Cc1cc(Nc2cc(NC(=O)c3c(Cl)cccc3Cl)ccn2)nc(N)n1`, with 0.132 µM (active).
The same measure, in the same setting: then `CNC(=O)CN1CCC(Oc2cc3c(Nc4cccc(Cl)c4F)ncnc3cc2OC)CC1`, with 0.0053 µM (active); and `CN1CC[C@@H](c2c(O)cc(O)c3c(=O)cc(-c4ccccc4Cl)oc23)[C@@H](O)C1`, with 0.118 µM (active); and `CN1CCN(c2ccc3nc(-c4c(N)c5c(F)cccc5[nH]c4=O)[nH]c3c2)CC1`, with 14.8 µM (active).
As to `CCOc1ccccc1OCCNC(C)Cc1ccc(OC)c(S(N)(=O)=O)c1` (stereo not given), the Potency entry was “inactive”.

A further experiment can be described thus: qHTS of pediatric cancer cell lines to identify multiple opportunities for drug repurposing: Primary screen for BT-37 cells (AID 1347094).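 As to activity change, negative = cytotoxic: plate controls were DMSO for no effect and bortezomib for full effect.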 To be noted: BT-37 viability, CellTiter-Glo luminescence, 48 h; series mostly up to 57.3 µM. The essentials:
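Cells seeded at 500-1,000 cells/well in growth media, rested 5 hours at 37 degrees C, 5% CO2, then dosed; MIPE compounds at 11-point (from 0.78 nM) and NPC at 8-point (from 0.59 nM) final concentrations. Viability by CellTiter-Glo luminescence after 48 hours.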
Turning to `N#Cc1c(O)c2c(-c3ccc(-c4ccccc4O)cc3)csc2[nH]c1=O`, the Potency entry is “inactive”.
The same measure, in the same setting: then `OCc1ccc(-c2ccc(-c3ccc(CO)s3)o2)s1`, with “inactive”; and `CC(=O)SC[C@@H](C)C(=O)N1CCC[C@H]1C(=O)N[C@@H](Cc1ccccc1)C(=O)O`, with “inactive”.
On the same count and under the same terms, with `O=C(Cc1ccc(-c2ccc(OCCN3CCOCC3)cc2)cn1)NCc1ccccc1` the figure was 0.0685 µM (active); with `C1=CCOCc2cc(ccc2OCCN2CCCC2)Nc2nccc(n2)-c2cccc(c2)OCC1`, 12.2 µM (active); with `COCCn1c2c([n+](Cc3cnccn3)c1C)C(=O)c1ccccc1C2=O`, 0.153 µM (active).
The same measure, in the same setting: then `Nc1ccn([C@@H]2O[C@H](CO)[C@H](O)C2(F)F)c(=O)n1`, with 0.0306 µM (active); and `COc1cc2c(Oc3ccc(NC(=O)C4(C(=O)Nc5ccc(F)cc5)CC4)cc3F)ccnc2cc1OCCCN1CCOCC1`, with 27.3 µM (active); and `CCc1cc2c(cc1N1CCC(N3CCOCC3)CC1)C(C)(C)c1[nH]c3cc(C#N)ccc3c1C2=O`, with “inactive”.
In the case of `COc1ccc(CC2c3cc(OC)c(OC)cc3CC[N+]2(C)CCC(=O)OCCCCCOC(=O)CC[N+]2(C)CCc3cc(OC)c(OC)cc3C2Cc2ccc(OC)c(OC)c2)cc1OC` (stereo not given), the activity change, negative = cytotoxic was 6.03% [at 11.5 µM].
Regarding `Cc1c(Cn2c(C)nc3c(C(=O)O)cc(N4CCOCC4)cc32)cccc1C(F)(F)F`, the Potency entry is “inactive”.
For the molecule `CC1=C(CO)C(=O)O[C@@H]([C@@H](C)[C@H]2CC[C@H]3[C@@H]4C[C@H]5O[C@]56[C@@H](O)C=CC(=O)[C@]6(C)[C@@H]4CC[C@]23C)C1`, the Potency is 2.17 µM (active).
Same read-out and setting: then `C=C1C(=CC=C2CCC[C@]3(C)[C@@H]([C@H](C)C=C[C@H](C)C(C)C)CC[C@@H]23)C[C@@H](O)C[C@@H]1O`, with 0.968 µM (active).
Same read-out and setting: then `NC(=O)Nc1cc(-c2cccc(F)c2)sc1C(=O)N[C@H]1CCCNC1`, with 0.485 µM (active); and `Cc1cc(Nc2cc(NC(=O)c3c(Cl)cccc3Cl)ccn2)nc(N)n1`, with 0.544 µM (active).
The same measure, in the same setting: with `CC(C)(C)c1cc(C(C)(C)C)c(NC(=O)c2c[nH]c3ccccc3c2=O)cc1O` the entry was “inactive”; with `Clc1cccc(-n2nnnc2NCc2ccccc2Oc2ccccn2)c1Cl`, “inactive”.
Take `CNC(=O)CN1CCC(Oc2cc3c(Nc4cccc(Cl)c4F)ncnc3cc2OC)CC1`: the Potency was 0.001 µM (active).
Still for that read-out and setting: with `CC1(C)OC2=C(C(=O)c3ccccc3C2=O)[C@H](NCc2ccccc2)[C@H]1O` the figure was 8.63 µM (active); with `CN1c2cc(O)c(N=NC(N)=O)cc2CC1S(=O)(=O)O` (stereo not given), “inactive”.
`CCCCCCCCCC(=O)N[C@@H](Cc1c[nH]c2ccccc12)C(=O)N[C@H](CC(N)=O)C(=O)N[C@@H](CC(=O)O)C(=O)N[C@@H]1C(=O)NCC(=O)N[C@@H](CCCN)C(=O)N[C@@H](CC(=O)O)C(=O)N[C@H](C)C(=O)N[C@@H](CC(=O)O)C(=O)NCC(=O)N[C@H](CO)C(=O)N[C@@H]([C@@H](C)CC(=O)O)C(=O)N[C@@H](CC(=O)c2ccccc2N)C(=O)O[C@@H]1C`: the Potency entry was “inactive”.
Same read-out and setting: with `CN1CC[C@@H](c2c(O)cc(O)c3c(=O)cc(-c4ccccc4Cl)oc23)[C@@H](O)C1` the figure was 0.109 µM (active); with `CC(C)c1ccc(Cn2ccc3c4c(N)nc(NC5CC5)nc4ccc32)cc1`, 12.2 µM (active).
Still for that read-out and setting: with `CN1CCN(c2ccc3nc(-c4c(N)c5c(F)cccc5[nH]c4=O)[nH]c3c2)CC1` the figure was 15.3 µM (active); with `CCOc1ccccc1OCCNC(C)Cc1ccc(OC)c(S(N)(=O)=O)c1` (stereo not given), “inactive”.
